Test results: PubChem BioAssay AID651725 (National Center for Advancing Translational Sciences (NCATS), 2012)
The campaign covered roughly 360,000 compounds. About 2,000 (0.56%) were called active. About 2% were inconclusive and are not listed. No stated cut-off is given here; in the data, active means activity change below about -65%; inconclusive means mostly about -30% to -63%; inactive means weaker than that. The sample as a whole holds a higher share of actives than the screen did.

Molecular target: Homeobox protein SIX1 (Homo sapiens) + Protein phosphatase EYA2 (Homo sapiens) (UniProt Q15475+O00167)
Sequence (O00167 whole entry, looked up): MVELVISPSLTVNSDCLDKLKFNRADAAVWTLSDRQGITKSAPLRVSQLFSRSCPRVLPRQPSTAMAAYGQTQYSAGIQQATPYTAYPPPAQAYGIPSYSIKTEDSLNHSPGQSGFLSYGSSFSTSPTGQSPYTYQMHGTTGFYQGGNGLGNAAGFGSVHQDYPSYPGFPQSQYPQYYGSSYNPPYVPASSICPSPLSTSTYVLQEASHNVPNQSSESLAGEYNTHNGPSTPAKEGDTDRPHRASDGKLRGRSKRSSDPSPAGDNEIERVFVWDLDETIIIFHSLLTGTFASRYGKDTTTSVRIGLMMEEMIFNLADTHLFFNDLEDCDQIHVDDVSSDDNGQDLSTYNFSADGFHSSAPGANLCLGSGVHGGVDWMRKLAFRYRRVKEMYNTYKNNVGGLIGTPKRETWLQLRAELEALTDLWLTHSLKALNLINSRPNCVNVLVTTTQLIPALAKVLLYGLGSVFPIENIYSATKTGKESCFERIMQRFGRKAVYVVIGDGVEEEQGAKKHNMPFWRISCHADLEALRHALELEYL
Sequence (Q15475 whole entry, looked up): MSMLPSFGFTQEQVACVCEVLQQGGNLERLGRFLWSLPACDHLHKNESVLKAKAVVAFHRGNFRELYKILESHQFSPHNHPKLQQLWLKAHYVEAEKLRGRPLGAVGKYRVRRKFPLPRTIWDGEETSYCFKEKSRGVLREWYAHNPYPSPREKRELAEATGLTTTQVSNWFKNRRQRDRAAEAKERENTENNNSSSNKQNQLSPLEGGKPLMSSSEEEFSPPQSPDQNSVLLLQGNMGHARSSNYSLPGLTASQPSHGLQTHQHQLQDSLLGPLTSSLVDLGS
Experiment: qHTS Assay for Inhibitors of the Six1/Eya2 Interaction
Conditions: AlphaScreen GST-Six1/His-Eya2 binding, biochemical; active compounds read low
Excerpt: Its expression is low or undetectable in normal adult breast tissue but the gene is over-expressed in 50% of primary breast tumors and 90% of metastatic lesions. […] Similar to Six1, Eya2 is also not expressed in most normal adult tissues, but is reexpressed in cancers. The Six1-Eya interaction is essential for proliferation during embryonic development, and both Six1 and Eya2 have been independently implicated in the same types of cancer. Because Six1 and Eya2 are embryonic genes with little expression in adult tissues, inhibitors of their expression/activity are likely to have limited side effects. Our goal is to identify inhibitors of the Six1/Eya interaction for potential cancer therapy. To this end, we have developed a homogenous AlphaScreen assay targeting the Six1/Eya interaction. We performed a large scale HTS of the Molecular Libraries Small Molecule Repository (MLSMR) to identify inhibitors of the Six1/Eya interaction as potential anti-cancer therapeutics. Compounds identified can also be used as chemical probes to better understand the biological functions of Six1 and Eya. NIH Chemical Genomics Center [NCGC] NIH Molecular Libraries Probe Centers Network [MLPCN] MLPCN Grant: DA033147 Assay Submitter (PI): Rui Zhao, University of Colorado Denver
The first step of the 5 uL AlphaScreen assay is to dispense assay buffer (50 mM Tris, pH 8.0, 300 mM NaCl, 0.05% BSA, 0.02% Tween 20, 1 mM TCEP) into a Greiner 1536 white solid bottom microtiter plate (789175-F). Five microliters is added to Column 1, 4 uL is added to Column 2 and 3 uL is added to Columns 3 through 48. A 5X protein solution (250 nM GST-Six1 protein + 500 nM His-tagged Eya2 protein) is mixed and 1 uL is dispensed to Columns 3-48. Using a 1536 pintool, 23 nL of compound is transferred to the assay plate. A solution of 5X AlphaScreen beads is mixed (50 ug/mL Glutathione linked donor beads + Nickel chelated acceptor beads) and 1 uL is dispensed to Columns 2-48. The assay plate is incubated for one hour, with a lid, at 37 deg C in the dark. The plate is read using a Perkin Elmer Envision using an AlphaScreen protocol.
On the % scale 0 is the no-effect control and ±100 the full control effect.

Q: Which activity change does the source give for `Cc1ccc(NC(=O)CSc2nn3c(=O)c(C)nnc3s2)cc1Cl` here?
A: The activity change was -81.7% (active).

Q: For `CO[C@@H]1CN(C)C(=O)c2cc(NC(=O)C3CC3)ccc2OC[C@H](C)N(C(=O)CN2CCOCC2)C[C@@H]1C`, which activity change is on record?
A: Its activity change is -0.378% (inactive).

Q: With `COc1ccc(-n2c(C)cc(C(=O)CN3C(=O)NC4(CCc5ccccc54)C3=O)c2C)cc1` (stereo not given) as the compound, how does the activity change read?
A: Its activity change is -14.9% (inactive).

Q: Which activity change does the source give for `CCCCCc1c(Cc2ccccc2)ncn1CCc1ccccc1OC` here?
A: The activity change was 7.11% (inactive).

Q: `Cc1ccc(CNC(=O)CCCNC(=O)c2ccc(Cl)cc2)n1C` was tested. Which activity change did it give?
A: The activity change was -7.14% (inactive).

Q: How did the activity change turn out when `O=C(CNC(=O)c1cccnc1)N/N=C/c1cc(Br)c(O)c(Br)c1` was run?
A: The activity change was -6.06% (inactive).

Q: `Cc1ccc2cccc([N+](=O)[O-])c2n1` was tested. Which activity change did it give?
A: The activity change was -20.1% (inactive).

Q: How did the activity change turn out when `COc1ccc(CC(N)c2csc(NC(=O)Cc3ccccc3)n2)cc1` (stereo not given) was run?
A: The activity change was -12.1% (inactive).

Q: `CC(=O)C[C@@H]1OC[C@H](CO)N1S(=O)(=O)c1ccc(C)cc1` was tested. Which activity change did it give?
A: Its activity change is 7.41% (inactive).

Q: How did the activity change turn out when `COc1ccc(CC(=O)N/N=C(\C)c2ccccn2)cc1` was run?
A: The activity change was -85.5% (active).

Q: How did the activity change turn out when `O=C1CCN(CCCc2ccccc2)CCN1CCO` was run?
A: Its activity change is -23.5% (inactive).

Q: `CCC(C)C(CO)NC(=O)/C=C/[C@H]1O[C@@H](n2cnc3c(NC(=O)c4ccccc4)ncnc32)[C@H](O)[C@@H]1O` (stereo not given in full) was tested. Which activity change did it give?
A: Its activity change is -67.4% (active).

Q: With `Cc1cccc(NS(=O)(=O)c2ccc(C)c(C(=O)NCc3cccnc3)c2)c1` as the compound, how does the activity change read?
A: Its activity change is -0.175% (inactive).

Q: `O=C(N/N=C/c1cccc(OC(=O)c2ccc([N+](=O)[O-])cc2)c1)c1cccnc1` was tested. Which activity change did it give?
A: Its activity change is -3.98% (inactive).

Q: For `COc1ccc(-n2c(O)c(C=NCC(c3ccco3)N3CCCC3)c3ccccc3c2=O)cc1OC` (stereo not given), which activity change is on record?
A: Its activity change is -13% (inactive).

Q: For `O=C(C(=O)N1CCN(c2ccccc2)CC1)c1ccc2c(c1)OCO2`, which activity change is on record?
A: Its activity change is 9.9% (inactive).

Q: How did the activity change turn out when `COc1ccc(C(=O)/C=C/Nc2ccccn2)cc1` was run?
A: The activity change was 3.99% (inactive).

Q: How did the activity change turn out when `Cc1c(C=O)n(C)n(-c2ccccc2)c1=O` was run?
A: The activity change was 15.7% (inactive).

Q: Which activity change does the source give for `CN(Cc1cn(Cc2ccc(C(F)(F)F)cc2)nn1)C1CN(Cc2cn(Cc3ccc(C(F)(F)F)cc3)nn2)S(=O)(=O)C1` (stereo not given) here?
A: The activity change was 3.81% (inactive).

Q: How did the activity change turn out when `C/C(=N/NC(=O)c1ccn(C)n1)c1ccncc1` was run?
A: The activity change was 5.19% (inactive).

Q: How did the activity change turn out when `COC(=O)C1=CN(c2c(C)cc(C)cc2C)C(N)=C(C#N)C1c1cccc(F)c1` (stereo not given) was run?
A: Its activity change is -17.6% (inactive).

Q: Which activity change does the source give for `O=C(CN1CCN(Cc2ccccc2)CC1)NC(c1ccccc1)c1ccccc1` here?
A: Its activity change is -3.09% (inactive).

Q: For `O=C(Cc1ccc(Cl)cc1)c1ccccc1`, which activity change is on record?
A: The activity change was 4.47% (inactive).

Q: How did the activity change turn out when `CC1(C(=O)Nc2ccc3c(c2)OCCO3)CN(S(C)(=O)=O)CC(=O)N1Cc1cccc(F)c1` (stereo not given) was run?
A: Its activity change is 6.88% (inactive).

Q: With `Oc1ccc2ccccc2c1N=Nc1nccs1` as the compound, how does the activity change read?
A: The activity change was -81.4% (active).

Q: For `O=C(O)c1ccc2c3c(cccc13)C(=O)N(OS(=O)(=O)c1ccccc1)C2=O`, which activity change is on record?
A: Its activity change is -77.1% (active).

Q: Which activity change does the source give for `Cc1c(Cl)c([N+](=O)[O-])nn1Cc1ccc(C(=O)N/N=C\c2cc(Cl)ccc2O)o1` here?
A: Its activity change is -71.9% (active).

Q: For `CCOC(=O)[C@]12CCCC=C1N(Cc1cccc3ccccc13)C(=O)[C@H](CC(=O)NCC13CC4CC(CC(C4)C1)C3)C2`, which activity change is on record?
A: Its activity change is -14% (inactive).

Q: `O=C(Nc1cccnc1)c1cc2cc(Br)ccc2oc1=O` was tested. Which activity change did it give?
A: The activity change was 17.5% (inactive).

Q: For `O=C1COc2ccc(S(=O)(=O)NCCc3ccc(Cl)cc3)cc2N1`, which activity change is on record?
A: The activity change was 6.96% (inactive).

Q: Which activity change does the source give for `Cc1nccn1-c1ccc(NC(=O)[C@H]2O[C@@H](n3ccc(=O)[nH]c3=O)[C@H](O)[C@@H]2O)cc1` here?
A: The activity change was 1.11% (inactive).

Q: With `NC(=S)NN=Cc1ccc(OC(=O)COc2cc(Cl)c(Cl)cc2Cl)cn1` as the compound, how does the activity change read?
A: The activity change was -93.5% (active).

Q: For `Cc1c(NC(=O)CSc2nnc(-c3cccnc3)n2N)c(=O)n(-c2ccccc2)n1C`, which activity change is on record?
A: The activity change was 10.2% (inactive).

Q: `CC(C)(C)OC(=O)NCCCCCNC(=O)c1[nH]cnc1C(=O)Nc1nccs1` was tested. Which activity change did it give?
A: Its activity change is -76.4% (active).

Q: Which activity change does the source give for `Cn1c(N)c(C(=O)COC(=O)COc2ccc(Cl)cc2)c(=O)n(C)c1=O` here?
A: The activity change was -10.5% (inactive).

Q: How did the activity change turn out when `Cc1cccc(NC(=O)c2cccc(S(=O)(=O)N3CCCC3)c2)n1` was run?
A: The activity change was -10.7% (inactive).

Q: Which activity change does the source give for `Cc1cc(=O)[nH]c(N/N=C/c2c(C)nn(-c3ccccc3Cl)c2Cl)n1` here?
A: The activity change was 1.43% (inactive).

Q: `Cc1ccc(CNC(=O)C2CCN(S(=O)(=O)c3ccc4nc5c(c(C(=O)O)c4c3)CC(C)CC5)CC2)cc1` (stereo not given) was tested. Which activity change did it give?
A: Its activity change is -65.1% (active).

Q: How did the activity change turn out when `Cc1cc(NC(=O)c2cccc(N3C(=O)CCC3=O)c2)no1` was run?
A: The activity change was -70.6% (active).

Q: `COC(=O)c1ccc(Nc2ncnc3sccc23)cc1` was tested. Which activity change did it give?
A: The activity change was -1.71% (inactive).

Q: Which activity change does the source give for `Cc1cc(F)ccc1S(=O)(=O)N1CCCOC1CNC(=O)C(=O)NCCC1=CCCCC1` (stereo not given) here?
A: Its activity change is 6.61% (inactive).

Q: For `Cc1cccc(C)c1NC(=O)C(c1ccc(C(F)(F)F)cc1)n1c(=O)c(-c2ccco2)nc2ccccc21` (stereo not given), which activity change is on record?
A: Its activity change is -0.0756% (inactive).

Q: `CC1CCN(S(=O)(=O)c2nnc(NC(=O)COc3ccccc3F)s2)CC1` was tested. Which activity change did it give?
A: The activity change was 3.54% (inactive).

Q: How did the activity change turn out when `FC(F)(F)c1cccc(-c2nc3ccccc3n2C(c2ccccc2)c2nc3ccccc3[nH]2)c1` (stereo not given) was run?
A: The activity change was -13.3% (inactive).

Q: Which activity change does the source give for `CCOC(CNC(=O)C1CCN(S(=O)(=O)c2ccc3nc4c(c(C(=O)O)c3c2)CC(C)CC4)CC1)OCC` (stereo not given) here?
A: The activity change was -16.3% (inactive).

Q: How did the activity change turn out when `CCCC(C(=O)OCCN(CC)CC)(c1ccccc1)c1ccccc1` was run?
A: The activity change was -20.2% (inactive).

Q: Which activity change does the source give for `O=C(NCCCn1ccnc1)C(=O)NCC1OCCN1S(=O)(=O)c1cc(F)ccc1F` (stereo not given) here?
A: Its activity change is -72.2% (active).

Q: Which activity change does the source give for `Cc1ccc(-n2ncc3c(Nc4cccc(C(=O)O)c4)ncnc32)cc1` here?
A: Its activity change is -66.4% (active).

Q: Which activity change does the source give for `Cc1cc(NC(=O)[C@H](C)NC(=O)c2ccco2)ccc1Br` here?
A: The activity change was 0.811% (inactive).

Q: Which activity change does the source give for `CC(=O)N1Cc2cc(C(=O)NCc3cccc(F)c3)nc(-c3cccc(C4=CCCCC4)c3)c2[C@H]1CCO` here?
A: The activity change was 0.697% (inactive).

Q: How did the activity change turn out when `CCC(=O)Nc1ccc(C(=O)CSc2nnc(CNc3ccc(Cl)cc3)o2)cc1OC` was run?
A: Its activity change is -0.882% (inactive).

Q: `O=C1OCCOC2CCCc3oc(-c4ccccc4)c1c32` (stereo not given) was tested. Which activity change did it give?
A: Its activity change is -10.5% (inactive).

Q: With `CCCc1nc2ccccc2n1C(C)C(=O)NC(C)(C)C` (stereo not given) as the compound, how does the activity change read?
A: The activity change was -4.69% (inactive).

Q: Which activity change does the source give for `CC1CN(S(=O)(=O)c2cccc(C(F)(F)F)c2)CN1C(=O)N1CCOCC1` (stereo not given) here?
A: The activity change was -0.306% (inactive).

Q: With `CC(C)C[C@H]1CNC(=O)C(=O)N1C[C@@H]1CCCN1C[C@H](Cc1ccccc1)N1C[C@H](CC(C)C)N(CC2CCCCCC2)C(=O)C1=O` as the compound, how does the activity change read?
A: Its activity change is -1.64% (inactive).
